According to PubChem BioAssay:
Records with an inconclusive call do not appear. Activity calls are given as the source filed them.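 Rule for the calls, unless noted: active = binding below the plate cutoff, the plate median minus 3 SD, with a reading above zero; inconclusive = below the plate cutoff but reading exactly zero; inactive = the rest.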

Experiments:
[1] = rapamycin-like changes in RPL19A-GFP expression – cell-based, S. cerevisiae, multiplex flow cytometry, primary screen (AID 1862; in the data active = percent of DMSO control GFP below about 86%;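 note: lower values mimic rapamycin by blocking the RPL19A rise seen in DMSO cells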); settings: S. cerevisiae RPL19A-GFP strain, flow cytometry fluorescence, 3 h; at 10 µM; stronger effect = lower value
[2] = TOR pathway GLN3 branch reporter MEP2-GFP changes – S. cerevisiae, multiplex flow cytometry, primary screen (AID 1867;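 active = GFP response, as percent of the DMSO control, above the screen-wide mean plus 3 SD, about 139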;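 note: median GFP channel fluorescence of barcode-gated MEP2-GFP cells measured by flow cytometry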); settings: S. cerevisiae MEP2-GFP strain, 3 h, at 10 µM, stronger effect = higher value, 100% means same as DMSO wells
[3] = TOR pathway RTG branch CIT2 reporter changes – S. cerevisiae, GFP fusion, multiplex flow cytometry, primary screen (AID 1870;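 active = percent response above a set limit, the screen-wide mean plus 3 SD, cut at about 130% in these data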;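 note: barcoded CIT2-GFP strain pooled with four other GFP strains with rapamycin as positive control; median GFP fluorescence per well over plate mean of DMSO wells so 100% = DMSO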); settings: S. cerevisiae CIT2-GFP expression, 3 h, at 10 µM, stronger effect = higher value
[4] = TOR pathway LAP4-GFP level changes – S. cerevisiae, multiplex flow cytometry, primary screen (AID 1873;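 active = GFP signal, as percent of the solvent control, above the screen mean plus 3 SD, about 149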); settings: S. cerevisiae LAP4-GFP expression, 3 h, at 10 µM, stronger effect = higher value
[5] = yeast AGP1-GFP level changes, GLN3 branch – cell-based, multiplex flow cytometry, S. cerevisiae, primary screen (AID 1887;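 active = GFP signal above the screen-wide mean plus 3 SD, that is over about 124.5% of the solvent control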;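 note: AGP1-GFP fusion strain of S. cerevisiae within a five-strain barcoded multiplex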); settings: 3 h, at 10 µM, stronger effect = higher value
[6] = reduced mouse 2C T cell binding to pMHC/ICAM-1 vesicles – MLPCN validation set, flow cytometry, LFA-1/ICAM-1 modulator project, pilot screen (AID 2523;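 active = response below a set limit, under 55% cells CD8-positive and vesicle-bound, and CD8 cells' 90th-percentile brightness under 279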;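 for vesicle binding response: mean PE anti-B7-1 fluorescence of CD8+ cells relative to row control; 100% = QL9-loaded vesicles with DMSO vehicle in the same plate row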); settings: 2C mouse CD8+ T cells, at 7 µM, stronger effect = lower value; double positive events: measured here: CD8+/vesicle+ event percentage
[7] = molecular target: Integrin beta-1 (Homo sapiens) + Integrin alpha-4 (Homo sapiens) (UniProt P13612+P05556); assay: alpha4beta1 integrin LIBS antibody binding reduction – U937 cells, HUTS-21 mAb, flow cytometry, validation set, VLA-4 allosteric modulator project, pilot screen (AID 2674;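 active = inhibition above 50%, about 3 SD of the validation set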;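 note: antibody binding induced by the VLA-4 ligand LDV present at three times its Kd; 0% = LDV ligand with antibody and no compound and 100% = antibody without LDV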); settings: HUTS-21 LIBS mAb binding, at 6.7 µM, stronger effect = higher value, binding induced by LDV ligand
Integrin beta-1 (Homo sapiens) + Integrin alpha-4 (Homo sapiens), sequence (P05556 whole entry, looked up): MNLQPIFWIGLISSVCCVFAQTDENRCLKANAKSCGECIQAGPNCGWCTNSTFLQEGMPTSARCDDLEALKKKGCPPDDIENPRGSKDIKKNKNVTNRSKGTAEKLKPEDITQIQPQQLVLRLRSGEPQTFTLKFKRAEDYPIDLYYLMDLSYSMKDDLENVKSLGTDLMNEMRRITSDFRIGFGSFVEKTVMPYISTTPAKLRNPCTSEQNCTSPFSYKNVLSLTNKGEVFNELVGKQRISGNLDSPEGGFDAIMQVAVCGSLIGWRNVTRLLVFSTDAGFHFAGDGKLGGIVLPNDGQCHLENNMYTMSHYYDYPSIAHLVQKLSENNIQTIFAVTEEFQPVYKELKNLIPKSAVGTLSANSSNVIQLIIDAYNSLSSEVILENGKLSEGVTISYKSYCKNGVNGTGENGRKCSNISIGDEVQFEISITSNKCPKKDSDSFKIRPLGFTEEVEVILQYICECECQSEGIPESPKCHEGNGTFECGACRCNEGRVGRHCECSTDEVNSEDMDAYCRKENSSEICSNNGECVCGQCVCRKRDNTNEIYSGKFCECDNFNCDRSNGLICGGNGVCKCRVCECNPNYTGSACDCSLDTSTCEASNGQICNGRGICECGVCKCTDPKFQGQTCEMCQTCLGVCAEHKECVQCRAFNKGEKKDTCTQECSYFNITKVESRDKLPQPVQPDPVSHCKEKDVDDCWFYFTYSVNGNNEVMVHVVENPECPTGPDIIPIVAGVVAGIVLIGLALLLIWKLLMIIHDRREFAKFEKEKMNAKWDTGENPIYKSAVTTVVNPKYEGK
Integrin beta-1 (Homo sapiens) + Integrin alpha-4 (Homo sapiens), sequence (P13612 whole entry, looked up): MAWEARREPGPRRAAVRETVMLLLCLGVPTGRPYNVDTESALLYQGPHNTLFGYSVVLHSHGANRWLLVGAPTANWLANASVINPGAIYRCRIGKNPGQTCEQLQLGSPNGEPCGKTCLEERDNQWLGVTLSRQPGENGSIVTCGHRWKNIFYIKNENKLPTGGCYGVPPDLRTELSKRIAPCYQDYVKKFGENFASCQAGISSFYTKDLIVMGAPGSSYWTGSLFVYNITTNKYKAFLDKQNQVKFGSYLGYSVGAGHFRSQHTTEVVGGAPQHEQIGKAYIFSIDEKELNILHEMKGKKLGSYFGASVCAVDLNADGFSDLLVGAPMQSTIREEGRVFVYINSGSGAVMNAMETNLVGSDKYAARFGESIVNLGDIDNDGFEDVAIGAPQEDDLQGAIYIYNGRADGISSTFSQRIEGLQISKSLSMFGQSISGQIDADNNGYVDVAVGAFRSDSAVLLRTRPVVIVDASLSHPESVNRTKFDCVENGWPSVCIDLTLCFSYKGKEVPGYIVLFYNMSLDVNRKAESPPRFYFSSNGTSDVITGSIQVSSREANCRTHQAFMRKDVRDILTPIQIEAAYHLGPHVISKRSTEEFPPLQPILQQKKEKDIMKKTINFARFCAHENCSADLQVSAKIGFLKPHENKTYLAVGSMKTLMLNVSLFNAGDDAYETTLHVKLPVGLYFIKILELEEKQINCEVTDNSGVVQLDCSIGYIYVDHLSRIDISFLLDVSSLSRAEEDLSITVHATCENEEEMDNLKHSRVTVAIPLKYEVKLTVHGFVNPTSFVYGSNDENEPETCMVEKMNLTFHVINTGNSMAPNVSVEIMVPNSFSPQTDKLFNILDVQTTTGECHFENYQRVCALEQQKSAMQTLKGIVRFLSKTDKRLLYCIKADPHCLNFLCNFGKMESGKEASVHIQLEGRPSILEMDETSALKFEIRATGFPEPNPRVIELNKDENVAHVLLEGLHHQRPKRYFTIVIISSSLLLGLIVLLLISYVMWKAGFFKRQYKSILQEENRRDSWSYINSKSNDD

[8] = calorie-restriction mimetic ROS inhibitors, yeast – validation compound set, pilot screen (AID 2706;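 active = superoxide response below 65% of plate, a cut near 3 SD across the whole screen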;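 note: yeast exposed to compound for one week at 30 degrees C before staining; 100% = mean of all compound wells on the same plate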); settings: S. cerevisiae aging, superoxide DHE fluorescence; at 10 µM, stronger effect = lower value
[9] = molecular target: Beta-adrenergic receptor kinase 1 (Homo sapiens) (UniProt P25098); assay: GRK2 binders displacing RNA aptamer, biochemical, validation, human GRK2, bead flow cytometry (AID 488806;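 active = aptamer binding inhibition above 30%, about 3 SD of noise from non-fluorescent compounds; inactive = inhibition at or below 30%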); settings: bead-bound GRK2, FAM-aptamer displacement, at 10 µM, stronger effect = higher value
Beta-adrenergic receptor kinase 1 (Homo sapiens), sequence (P25098 whole entry, looked up): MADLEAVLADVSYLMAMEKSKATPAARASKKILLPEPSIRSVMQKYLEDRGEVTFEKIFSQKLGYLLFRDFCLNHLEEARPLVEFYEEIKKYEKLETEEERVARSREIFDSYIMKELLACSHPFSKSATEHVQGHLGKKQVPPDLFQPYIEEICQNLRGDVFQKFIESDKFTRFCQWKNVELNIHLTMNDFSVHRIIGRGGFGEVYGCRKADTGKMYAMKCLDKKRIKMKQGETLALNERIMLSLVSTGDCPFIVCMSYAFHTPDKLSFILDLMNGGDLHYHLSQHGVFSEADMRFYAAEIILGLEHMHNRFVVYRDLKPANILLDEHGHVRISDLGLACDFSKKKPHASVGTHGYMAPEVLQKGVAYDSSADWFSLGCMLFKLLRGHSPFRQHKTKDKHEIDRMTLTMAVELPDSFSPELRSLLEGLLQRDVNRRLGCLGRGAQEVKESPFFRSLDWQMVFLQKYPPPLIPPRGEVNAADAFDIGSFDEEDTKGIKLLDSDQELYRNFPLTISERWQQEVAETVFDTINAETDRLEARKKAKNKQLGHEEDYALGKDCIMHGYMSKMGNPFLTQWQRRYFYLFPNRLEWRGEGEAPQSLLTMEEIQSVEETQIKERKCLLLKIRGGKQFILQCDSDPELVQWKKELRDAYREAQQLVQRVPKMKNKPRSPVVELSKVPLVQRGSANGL

[10] = molecular target: AP-2 complex subunit beta (Homo sapiens) (UniProt P63010); assay: beta-arrestin/AP2 interaction blockers – biochemical, validation set, GST-AP2 beads, flow cytometry, pilot screen (AID 504541;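 active = inhibition above 54%, about 3 SD of non-fluorescent compounds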;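 note: AP2 carries R879A mutation and is captured from E. coli lysate; bead-bound FITC arrestin peptide fluorescence measuring arrestin peptide binding to AP2; 0% = DMSO wells and 100% = excess unlabeled arrestin peptide control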); settings: FITC arrestin peptide, at 10 µM, stronger effect = higher value, AP2 beta2 appendage fragment, R879A mutant
AP-2 complex subunit beta (Homo sapiens), sequence (P63010 whole entry, looked up, the tested form may be a part, one chain of several): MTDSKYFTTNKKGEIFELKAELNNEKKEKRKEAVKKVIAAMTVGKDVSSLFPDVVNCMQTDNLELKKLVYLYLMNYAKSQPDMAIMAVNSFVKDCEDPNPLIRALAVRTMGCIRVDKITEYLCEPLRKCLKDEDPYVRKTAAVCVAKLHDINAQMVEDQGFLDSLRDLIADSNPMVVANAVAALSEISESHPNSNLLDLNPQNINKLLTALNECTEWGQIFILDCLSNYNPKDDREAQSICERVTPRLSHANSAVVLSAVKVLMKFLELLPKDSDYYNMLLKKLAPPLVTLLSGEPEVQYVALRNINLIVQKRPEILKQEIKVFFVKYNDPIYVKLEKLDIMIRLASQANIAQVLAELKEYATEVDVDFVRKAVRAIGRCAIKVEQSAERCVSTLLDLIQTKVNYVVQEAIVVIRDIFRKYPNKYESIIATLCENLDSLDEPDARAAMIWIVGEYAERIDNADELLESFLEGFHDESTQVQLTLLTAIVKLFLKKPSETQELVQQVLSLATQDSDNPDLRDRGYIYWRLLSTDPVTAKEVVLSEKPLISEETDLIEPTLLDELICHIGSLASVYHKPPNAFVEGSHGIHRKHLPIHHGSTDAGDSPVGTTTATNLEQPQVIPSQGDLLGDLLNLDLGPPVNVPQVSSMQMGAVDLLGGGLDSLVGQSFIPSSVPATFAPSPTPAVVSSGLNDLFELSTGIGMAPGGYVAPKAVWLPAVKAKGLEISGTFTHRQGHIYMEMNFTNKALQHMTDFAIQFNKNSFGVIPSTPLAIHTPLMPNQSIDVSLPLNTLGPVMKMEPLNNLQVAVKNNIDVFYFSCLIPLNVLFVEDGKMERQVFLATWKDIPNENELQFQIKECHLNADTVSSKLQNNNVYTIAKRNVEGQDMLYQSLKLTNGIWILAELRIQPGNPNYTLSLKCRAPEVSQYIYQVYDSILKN

[11] = cytosolic pH regulators acting via V-ATPase – S. cerevisiae, pHLuorin, HTS validation (AID 504600; in the data active = response above about 15%;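 note: plate controls were DMSO for no effect and reference compound for full effect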); settings: V-ATPase proton transport, at 10 µM, stronger effect = higher value
[12] = test system: anti-desmoglein-3 scFv antibody binding to human DSG3; assay: blockers of pathogenic pemphigus antibody–desmoglein-3 binding – biochemical, validation compound set, bead-based, flow cytometry, pilot screen (AID 588368); settings: Protein G beads, DSG3-Fc, scFv-GFP binding, at 10 µM, stronger effect = lower value;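 note: signal is the median channel fluorescence of bead-bound GFP antibody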
[13] = Nile Red efflux blockade in pump-expressing yeast – validation compound set, multiplex, phenotypic, pilot screen (AID 588506;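 active = efflux inhibition above 0.42, the validation set average plus 4 SD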;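 note: Nile Red retained in cells so higher fluorescence means more efflux inhibition; 0 = negative control wells and 1 = enniatin B 25 µM full block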); settings: S. cerevisiae pump-expressing triplex, Nile Red efflux flow cytometry; at 10 µM; stronger effect = higher value; the pumps come from Candida albicans
[14] = molecular target: ATP-binding cassette sub-family B member 6 (Homo sapiens) (UniProt Q9NP58); assay: blockers of ABCB6-driven porphyrin uptake – K562-ABCB6 cells, flow cytometry, validation set, pilot screen (AID 588550;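 active = inhibition above the screen-wide mean plus 3 SD, about 51%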;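 note: 0% = DMSO wells and 100% = benzethonium chloride 70 µM positive control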); settings: K562-ABCB6 porphyrin accumulation, 1 h, at 10 µM, stronger effect = higher value
ATP-binding cassette sub-family B member 6 (Homo sapiens), sequence (Q9NP58 whole entry, looked up): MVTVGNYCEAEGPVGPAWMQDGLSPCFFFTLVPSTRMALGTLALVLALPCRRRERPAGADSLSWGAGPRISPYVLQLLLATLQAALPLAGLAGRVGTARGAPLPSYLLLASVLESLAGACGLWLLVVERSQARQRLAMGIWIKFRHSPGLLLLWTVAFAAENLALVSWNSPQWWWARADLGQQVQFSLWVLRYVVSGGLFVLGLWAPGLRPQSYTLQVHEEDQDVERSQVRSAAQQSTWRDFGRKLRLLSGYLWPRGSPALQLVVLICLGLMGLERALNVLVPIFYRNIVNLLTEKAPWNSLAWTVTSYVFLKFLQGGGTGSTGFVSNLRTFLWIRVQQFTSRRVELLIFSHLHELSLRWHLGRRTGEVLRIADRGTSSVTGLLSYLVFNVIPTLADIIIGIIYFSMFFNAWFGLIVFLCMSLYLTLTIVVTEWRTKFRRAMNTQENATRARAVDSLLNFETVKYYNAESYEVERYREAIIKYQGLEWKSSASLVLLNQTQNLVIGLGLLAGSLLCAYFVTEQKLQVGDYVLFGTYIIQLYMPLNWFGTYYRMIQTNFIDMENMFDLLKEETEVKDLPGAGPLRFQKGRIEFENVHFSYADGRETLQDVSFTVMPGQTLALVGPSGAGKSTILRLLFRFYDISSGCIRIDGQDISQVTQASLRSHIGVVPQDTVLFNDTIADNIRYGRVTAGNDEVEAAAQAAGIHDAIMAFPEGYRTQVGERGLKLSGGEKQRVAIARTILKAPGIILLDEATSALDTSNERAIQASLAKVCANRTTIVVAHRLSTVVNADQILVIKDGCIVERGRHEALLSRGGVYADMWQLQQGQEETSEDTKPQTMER

[15] = AML differentiation inducers, ER-HoxA9 marrow cells – cell-based, GFP/MAC1 double positive, flow cytometry, validation set, primary screen (AID 588685;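 active = differentiation response of at least 50%, scaled between solvent and reference control, from cells with both markers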;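 note: compound exposure lasts four days before antibody staining and flow analysis; 0% = DMSO wells and 100% = 5 µM fulvestrant positive control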); settings: stronger effect = higher value, normalized: vehicle 0, fulvestrant 100
[16] = molecular target: Beta-2 adrenergic receptor (Homo sapiens) (UniProt P07550); assay: agonist-induced loss of surface beta2AR – cell-based, FAP fluorogen, flow cytometry, validation set, pilot screen (AID 504459;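 active = percent response above 42, roughly 3 SD of non-fluorescent test compounds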;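 note: agonist-driven loss of surface beta2AR via internalization measured by FAP dye flow cytometry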); settings: Am2.2-beta2AR cells, at 10 µM, stronger effect = higher value
Beta-2 adrenergic receptor (Homo sapiens), sequence (P07550 whole entry, looked up): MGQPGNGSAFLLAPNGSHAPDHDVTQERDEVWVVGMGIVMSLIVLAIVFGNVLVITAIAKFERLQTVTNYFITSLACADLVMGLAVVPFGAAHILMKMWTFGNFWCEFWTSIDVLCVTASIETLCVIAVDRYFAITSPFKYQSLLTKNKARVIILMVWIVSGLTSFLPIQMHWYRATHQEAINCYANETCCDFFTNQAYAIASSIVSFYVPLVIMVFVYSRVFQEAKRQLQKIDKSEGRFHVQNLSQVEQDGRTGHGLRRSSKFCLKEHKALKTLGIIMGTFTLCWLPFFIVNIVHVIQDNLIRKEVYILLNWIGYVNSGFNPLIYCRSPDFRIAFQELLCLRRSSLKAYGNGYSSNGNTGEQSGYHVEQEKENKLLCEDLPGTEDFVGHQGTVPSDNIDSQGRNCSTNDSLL

Nc1cccc2c1nnn2C1OC(CO)C(O)C(O)C1O (stereo not given)
58%: double positive events [6]
inactive: percent of DMSO control GFP [1] 104% | GFP response vs DMSO [2] 94.8% | percent response of DMSO control [3] 102% | GFP response vs DMSO [4] 85.3% | GFP response, % of DMSO [5] 102% | vesicle binding response [6] 192% | inhibition [7] -3.97% | superoxide response (% of plate) [8] 82.8% | aptamer binding inhibition [9] 0% | inhibition [10] -6.04% | response [11] 4.02% | binding (% of control) [12] 105% | efflux inhibition (fraction of control) [13] -0.05 | inhibition [14] 4% | differentiation response [15] -18%

CCC1(c2ccccc2)C(=O)NCNC1=O
61.9%: double positive events [6]
active: efflux inhibition (fraction of control) [13] 0.77
inactive: percent of DMSO control GFP [1] 102% | GFP response vs DMSO [2] 94.1% | percent response of DMSO control [3] 95.4% | GFP response vs DMSO [4] 87.4% | GFP response, % of DMSO [5] 92.6% | vesicle binding response [6] 285% | inhibition [7] 5.77% | aptamer binding inhibition [9] 2% | response [16] 7.83% | inhibition [10] 13.7% | response [11] 1.33% | binding (% of control) [12] 101% | inhibition [14] -12% | differentiation response [15] 13.9%

CCOC(=O)Cc1c(C)nc(N)[nH]c1=O
64.8%: double positive events [6]
active: efflux inhibition (fraction of control) [13] 0.52
inactive: percent of DMSO control GFP [1] 101% | GFP response vs DMSO [2] 95.1% | percent response of DMSO control [3] 102% | GFP response vs DMSO [4] 91.4% | GFP response, % of DMSO [5] 94.3% | vesicle binding response [6] 276% | inhibition [7] -1.49% | aptamer binding inhibition [9] 3% | response [16] -4.96% | inhibition [10] -8.2% | response [11] -0.76% | binding (% of control) [12] 107% | inhibition [14] 15% | differentiation response [15] 22.7%

COc1cccc(OCc2cc(C3Nc4ccccc4C(=O)N3Cc3ccco3)ccc2OC)c1 (stereo not given)
53.2%: double positive events [6]
inactive: percent of DMSO control GFP [1] 106% | GFP response vs DMSO [2] 99.9% | percent response of DMSO control [3] 104% | GFP response vs DMSO [4] 92.3% | GFP response, % of DMSO [5] 88.9% | vesicle binding response [6] 127% | inhibition [7] 3.49% | superoxide response (% of plate) [8] 99.1% | aptamer binding inhibition [9] 4% | inhibition [10] -4.8% | response [11] 0% | binding (% of control) [12] 96.5% | efflux inhibition (fraction of control) [13] 0.03 | inhibition [14] 3% | differentiation response [15] -9.89%

C[C@H]1C[C@H]2[C@@H]3CCC4=CC(=O)C=C[C@]4(C)[C@@]3(Cl)[C@@H](O)C[C@]2(C)[C@@]1(O)C(=O)CO
53.7%: double positive events [6]
inactive: percent of DMSO control GFP [1] 101% | GFP response vs DMSO [2] 103% | percent response of DMSO control [3] 106% | GFP response vs DMSO [4] 103% | GFP response, % of DMSO [5] 98.8% | vesicle binding response [6] 190% | inhibition [7] 4.42% | superoxide response (% of plate) [8] 85.2% | aptamer binding inhibition [9] 2% | inhibition [10] -8.65% | response [11] 4.84% | binding (% of control) [12] 96.9% | efflux inhibition (fraction of control) [13] -0.24 | inhibition [14] 6% | differentiation response [15] -9.89%

Cn1c2c(c(=O)[nH]c1=O)C(c1ccc(O)cc1)C1=C(N2)c2ccccc2C1=O (stereo not given)
inactive: percent of DMSO control GFP [1] 99% | GFP response vs DMSO [2] 97.9% | percent response of DMSO control [3] 101% | GFP response vs DMSO [4] 87.3% | GFP response, % of DMSO [5] 94.6% | vesicle binding response [6] 228% | inhibition [7] -3.04% | superoxide response (% of plate) [8] 92.2% | aptamer binding inhibition [9] -2% | inhibition [10] 8.12% | response [11] -0.45% | binding (% of control) [12] 96.9% | efflux inhibition (fraction of control) [13] -0.01 | inhibition [14] 9% | differentiation response [15] 11.1%
62.7%: double positive events [6]

NCCOc1ccccc1OCCN
inactive: percent of DMSO control GFP [1] 102% | GFP response vs DMSO [2] 93.8% | percent response of DMSO control [3] 102% | GFP response vs DMSO [4] 90.3% | GFP response, % of DMSO [5] 99.9% | vesicle binding response [6] 208% | inhibition [7] -6.77% | superoxide response (% of plate) [8] 91.8% | aptamer binding inhibition [9] -6% | inhibition [10] -11.9% | response [11] -1.26% | binding (% of control) [12] 109% | efflux inhibition (fraction of control) [13] -0.2 | inhibition [14] 11% | differentiation response [15] -26%
59.5%: double positive events [6]

CC/C(=C1/C(=O)CC(C)(C)C(C(=O)OC)C1=O)N1CCCC1 (stereo not given)
inactive: percent of DMSO control GFP [1] 103% | GFP response vs DMSO [2] 96.2% | percent response of DMSO control [3] 83.8% | GFP response vs DMSO [4] 83.5% | GFP response, % of DMSO [5] 88.9% | vesicle binding response [6] 174% | inhibition [7] 6.81% | aptamer binding inhibition [9] 3% | response [16] -0.83% | inhibition [10] -0.06% | response [11] 3.5% | binding (% of control) [12] 96.6% | inhibition [14] 11% | differentiation response [15] 34.5%
active: efflux inhibition (fraction of control) [13] 0.99
63%: double positive events [6]

Cn1cnc2c1c(=O)n(CC(O)CO)c(=O)n2C (stereo not given)
62.7%: double positive events [6]
inactive: percent of DMSO control GFP [1] 102% | GFP response vs DMSO [2] 96.2% | percent response of DMSO control [3] 98.9% | GFP response vs DMSO [4] 98.6% | GFP response, % of DMSO [5] 96.7% | vesicle binding response [6] 59.9% | inhibition [7] 11% | aptamer binding inhibition [9] -1% | response [16] -2.93% | inhibition [10] -6.49% | response [11] -0.43% | binding (% of control) [12] 102% | efflux inhibition (fraction of control) [13] -0.04 | inhibition [14] 9% | differentiation response [15] 43.2%

O=C(CCCN1CCC(O)(c2ccc(Cl)cc2)CC1)c1ccc(F)cc1
62.6%: double positive events [6]
inactive: percent of DMSO control GFP [1] 101% | GFP response vs DMSO [2] 99.3% | percent response of DMSO control [3] 91.9% | GFP response vs DMSO [4] 86.8% | GFP response, % of DMSO [5] 93.7% | vesicle binding response [6] 48.6% | inhibition [7] 9.92% | aptamer binding inhibition [9] -3% | response [16] -2.5% | inhibition [10] 13.3% | response [11] -1.24% | binding (% of control) [12] 105% | efflux inhibition (fraction of control) [13] 0.27 | inhibition [14] 21% | differentiation response [15] 15.9%
